MCF10A rerep: induces DNA re-replication in MCF 10a normal breast cells; MCF 10A DNA re-replication, Hoechst nuclear intensity, 48 h; Potency, µM (top dose mostly 46.1 µM), without a hit: top-dose activity, positive = re-replication, most hits filed as activators; actives 2.9% (n = 350,000); AID 624296; note: potency is the fitted concentration of half-maximal effect; % of control where 0% means no effect; nearly all actives have a fitted effect of over 50% in size
Gal4-VP16 FLuc: Gal4-VP16 reporter inhibition counter-screen; Potency, µM (doses to about 53.6 µM), inactives show at the highest dose activity, negative = inhibition, most hits filed as inhibitors; actives 3.5% (n = 310,000); Drosophila S2 Gal4-VP16 UAS-luciferase, luminescence, 20 h;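 note: Gal4-VP16 expression switched on by copper sulfate through the metallothionein promoter; potency is the fitted concentration of half-maximal effect; % is set by controls: 0 for no effect and ±100 for the full control effect; nearly all actives have a fitted effect of over 50% in size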
RORg inh: ROR gamma (mouse) transcription inhibition | P51450 | Drosophila S2 Gal4-RORgamma UAS-luciferase reporter, 20 h | Potency, µM (doses to about 53.6 µM), for the others: at the highest dose activity change, negative = inhibition, actives largely listed as inhibitors | actives 5.4% (n = 310,000) | AID 2551; note: potency is the fitted concentration of half-maximal effect; % is set by controls: 0 for no effect and ±100 for the full control effect; nearly all actives have a fitted effect of over 60% in size
Target sequence (P51450 whole entry, looked up, the tested form may be a part): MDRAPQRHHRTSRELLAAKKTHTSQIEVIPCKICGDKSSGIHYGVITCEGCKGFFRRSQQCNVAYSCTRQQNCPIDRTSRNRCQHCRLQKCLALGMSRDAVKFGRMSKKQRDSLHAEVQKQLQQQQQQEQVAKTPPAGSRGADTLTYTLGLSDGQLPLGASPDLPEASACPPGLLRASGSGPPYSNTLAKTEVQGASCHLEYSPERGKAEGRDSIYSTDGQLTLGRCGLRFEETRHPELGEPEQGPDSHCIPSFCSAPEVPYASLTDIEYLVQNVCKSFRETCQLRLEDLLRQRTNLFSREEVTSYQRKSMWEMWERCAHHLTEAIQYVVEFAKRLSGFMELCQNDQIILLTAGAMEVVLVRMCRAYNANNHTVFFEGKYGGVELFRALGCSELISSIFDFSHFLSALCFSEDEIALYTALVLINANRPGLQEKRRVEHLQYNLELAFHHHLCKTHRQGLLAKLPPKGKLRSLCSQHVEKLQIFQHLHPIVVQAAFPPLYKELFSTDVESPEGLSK
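Luminescence from a UAS-regulated Photinus luciferase reporter in stably transfected Drosophila Schneider cells is measured; decreased signal marks ROR gamma inhibition. Fusion expression is induced by 700 uM copper sulfate for 20 hr.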
BCR signal inh: blocks chronic active B-cell receptor signaling; actives 0.05% (n = 340,000); ABC-DLBCL IkBa-CBG/CBR reporter, luminescence ratio, 4 h; Potency, µM (top dose mostly 46.1 µM), for inactives: at the highest dose activity change, negative = inhibition, actives largely listed as inhibitors; active = well fitted inhibition curve with a large enough effect in the signal ratio, with a control signal flat, not every such curve was filed as active; inconclusive = small, poorly fitted or top-dose-only effect, or effect the other way, or a change in a side signal; the % refers to the signal ratio;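 note: potency is the fitted concentration of half-maximal effect; plate controls were basal doxycycline-induced cells for no effect and cells given 10 µM MG132 for full effect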
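TMD8 human ABC-DLBCL cells with doxycycline-inducible IκBα–green luciferase fusion and unfused red luciferase, in 0.5% FBS medium; compounds up to 46 uM, 4 h at 37C. Green/red luminescence ratio, filter-overlap corrected, fitted to concentration-response curves.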
SW480 rereplic: DNA re-replication induction in SW480 cells; SW480 DNA re-replication, Hoechst DNA content imaging, 48 h; actives 1.8% (n = 340,000); AID 624297; Potency, µM (highest dose often 46.1 µM), without a hit: at the top dose re-replication activation, hits mostly activators; note: potency is the fitted concentration of half-maximal effect; % of control where 0% means no effect; nearly all actives have a fitted effect of over 55% in size
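First, 250 cells per well were seeded. Next, compound or vehicle (23 nL) was pinned in, plates sat 48 hr at 37 C. Finally Hoechst was added for 40 min before fluorescence scanning.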
Giardia kill: kills Giardia lamblia. actives 0.15% (n = 340,000). AID 540267. activity change, % at 7.66 µM, hits read low. Giardia lamblia trophozoite viability; in the data active = activity change below about -80%; inconclusive = between about -30% and that limit;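 note: parasites exposed to compound for two days anaerobically before the ATP read; % is set by controls: 0 for no effect and ±100 for the full control effect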
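Media and compound were dispensed first, then trophozoites at 100 cells/well; plates sat 48 hrs at 37 deg C without oxygen before ATP luminescence reagent was added and read after 15-30 min at room temperature.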
* = called active by the depositor; ? = inconclusive; nt = no result shown; ! = a repeat was not active; [ ] = dose if it differs, or a comment. Compounds with a hit are over-represented: about 8.3% of the library has one in this group of screens. Unless noted, calls come from the whole dose curve; as a rule, active = well fitted curve in the direction sought with a large enough effect; inconclusive = small, poorly fitted or top-dose-only effect, or another doubt; inactive = no such curve, though single readings can be large; an effect the other way counts as inactive or inconclusive.

SMILES	MCF10A rerep	Gal4-VP16 FLuc	RORg inh	BCR signal inh	SW480 rereplic	Giardia kill
CCc1ccc2c(COC(=O)C3CSC4(C)CCC(=O)N34)cc(=O)oc2c1 (centres undefined)	3%	nt	nt	0%	-1%	0
O=C(CCN1C(=O)NC2(CCCC2)C1=O)Nc1ccc(-c2nc3ccccc3s2)cc1	23µM*	nt	nt	-1%	16µM*	6
CCOCCCNC(=O)Cn1cnc2sc(C)c(S(=O)(=O)N3CCN(c4ncccn4)CC3)c2c1=O	3%	-16%	14%	-3%	5.2µM*	16
Cc1ccsc1/C=N/Nc1nc2ccccc2s1	0%	0.89µM*	0.56µM*	?	-3%	-8
CCCN1C2CCCC1CC(NC(=O)Nc1ccc(C(C)C)cc1)C2 (centres undefined)	?	12%	-37%	-19%	3%	26
COC(=O)c1ccc(-c2noc(CN3CCCC(CNC(C)=O)C3)n2)cc1 (centres undefined)	6%	3%	19%	?	-7%	10
COc1ccc(OC)c(NC(=S)NCc2cccs2)c1	18%	?	14µM*	?	-3%	-9
Nc1cc(Cl)nc(N/N=C/c2c(O)ccc3ccccc23)n1	7%	11µM*	0.63µM*	5%	?	-3
CCc1c(C)nc2cc(-c3cc(OC)cc(OC)c3)nn2c1N1CCCC1	-1%	13µM*	7.1µM*	-8%	1%	8
COc1cnc(-c2ccccn2)nc1Oc1cccc(C(F)(F)F)c1	nt	11µM*	6.3µM*	-11%	nt	nt
Cc1ccc(-c2cc(N)nc(-c3ccccc3)c2)cc1	?	-10%	-30%	7%	?	13
O=C(COc1ccccc1F)OCC(=O)c1ccc([N+](=O)[O-])cc1	9%	nt	nt	-3%	-1%	-5
CSCC[C@H](NC(=O)[C@H](CCCNC(=N)N)NC(=O)[C@H](Cc1ccc(O)cc1)NC(=O)[C@@H]1CCCN1C(=O)CNC(=O)[C@H](CCC(=O)O)NC(=O)[C@H](CC(=O)O)NC(=O)[C@H](CCCCN)NC(=O)[C@H](CCCCN)NC(=O)[C@H](CCC(=O)O)NC(=O)[C@H](C)N)C(=O)N[C@@H](CCC(=O)O)C(=O)N[C@@H](Cc1cnc[nH]1)C(=O)N[C@@H](Cc1ccccc1)C(=O)N[C@@H](CCCNC(=N)N)C(=O)N[C@@H](Cc1c[nH]c2ccccc12)C(=O)NCC(=O)N[C@@H](CO)C(=O)N1CCC[C@H]1C(=O)N1CCC[C@H]1C(=O)N[C@@H](CCCCN)C(=O)N[C@@H](CC(=O)O)C(=O)O	nt	5%	10%	nt	nt	nt
Cc1cc(C(=O)Nc2nnc(C3CCCCC3)s2)no1	-3%	2%	20µM*	nt	-8%	4
O=C(Cc1ccc2c(c1)OCO2)NN=Cc1ccc([N+](=O)[O-])o1	?	nt	nt	-4%	18µM*	-102*
CCOc1ccccc1NC(=O)C(=O)N/N=C/c1cc(Br)ccc1O	-10%	?	1.8µM*	?	0.82µM*	-26
S=C(NCc1cccc(Cl)c1)NC1CCCCC1	?	14µM*	2.8µM*	-1%	-17%	-6
Oc1ccc(C=NNc2nc3ccccc3s2)c(O)c1	?	nt	nt	nt	?	4
Cn1c(=O)n(C)c2cc(NC(=O)c3ccccc3NS(C)(=O)=O)ccc21	16%	3%	28%	?	-3%	-6
Nc1ccc(N=Nc2ccccc2)c(N)c1	nt	3%	-2%	nt	nt	nt
Cc1cc(/C=N/NC(=O)c2ccccc2F)c(C)n1-c1ccccc1	2%	?	13µM*	?	-6%	3
O=C(Nc1nccs1)c1ccc([N+](=O)[O-])cc1	1%	-7%	8.9µM*	6%	-7%	1
C/C(=N\NC(=O)c1ccc2c(c1)OCCO2)c1ccccc1	3%	7.9µM*	5.6µM*	?	-124%	5
Cc1ccc2cc(/C=N/Nc3nc4ccccc4[nH]3)c(Cl)nc2c1	1%	1.3µM*	4.5µM*	?	1%	?
Cc1ccc(C)n1CCN1CCN(S(=O)(=O)c2ccc(F)cc2F)CC1	9%	1%	3%	1%	-2%	-13
SMILES	MCF10A rerep	Gal4-VP16 FLuc	RORg inh	BCR signal inh	SW480 rereplic	Giardia kill
COCCCNC(=O)CSc1c2c(nc3ccc(Cl)cc13)CCCC2	23µM*	-3%	?	21%	0%	17
CN1CCN(CCCN2c3ccccc3Sc3ccc(C(F)(F)F)cc32)CC1	23µM*	14µM*!	?	?	?	-22
CC(C)N(Cc1nc(-c2ccccc2)no1)C(=O)C(Cl)(Cl)Cl	12%	-15%	27%	-7%	0%	5
Cc1ccc(S(=O)(=O)Nc2cccc3ncccc23)cc1	6%	-10%	28%	-4%	11%	-5
O=C1C=C(Nc2ccc(O)cc2)C(=O)c2ccccc21	?	?	3%	?	?	-14
Cc1nc(SCC(=O)NC(=O)NCc2ccco2)nc(C)c1C	-2%	-3%	-3%	6%	-2%	-7
Cc1[nH]n(-c2ccccc2)c(=O)c1C(C[N+](=O)[O-])c1ccc(Br)cc1 (centres undefined)	3.3µM*	-26%	?	14%	?	-7
COc1ccc2c(c1)NC(c1cc(Cl)cc(Cl)c1O)c1cccn1-2 (centres undefined)	16%	1%	6%	1%	-1%	6
COc1ccc(C2=NS(=O)(=O)N(C)C(C(=O)N(C)Cc3ccccc3)=C2)cc1OC	?	-4%	40%	-17%	22%	-5
Cc1cc2cc(CNC(=S)Nc3ccc(OC(F)(F)F)cc3)ccc2[nH]1	?	?	18µM*	-13%	-4%	0
CC(=O)N(C)c1ccc(N=Nc2ccc3ncccc3c2)cc1	10%	nt	nt	nt	3%	-16
CCCC(=O)NC(c1ccco1)c1cc([N+](=O)[O-])c2cccnc2c1O (centres undefined)	0%	5µM*	5.6µM*	29%	?	?
C=C(C)C(O)/C=C/c1ccc(C(F)(F)F)cc1 (centres undefined)	nt	2%	-16%	nt	nt	nt
Cc1cc(NCCNC2=CC(=O)CCC2)nc2ccccc12	-4%	8%	15%	14%	-5%	6
Cc1cc([N+](=O)[O-])nn1CC(=O)NNC(=S)Nc1ccc(Cl)cc1	-11%	?	16µM*	1%	-1%	-6
COc1ccc(N2COC3c4cccc5cccc(c45)C32)cc1 (centres undefined)	23µM*	5%	-32%	?	1%	-24
COc1ccccc1CN1CCC2(CC1)CCN(C(=O)c1c(C)noc1C)CC2	nt	-5%	-22%	nt	nt	nt
COc1ccc(-c2cn3ccccc3n2)cc1[N+](=O)[O-]	4%	-17%	?	?	2%	?
Cc1ccc(N(C)S(=O)(=O)c2cccc(C(=O)Nc3nc4ccccc4[nH]3)c2)cc1	?	1.1µM*	1.3µM*	?	?	-3
Brc1ccc(CNCc2cccs2)cc1	7%	2%	4%	?	-2%	4
COC(=O)C1=C(C)NC(=S)NC1c1ccc(-c2ccccc2C(=O)OC)o1 (centres undefined)	?	-19%	18µM*	4%	7%	21

Source: PubChem
